From ChEMBL document CHEMBL3988442, “University of Dundee, Small-Polar-MMV Screening Library” (2021) come the findings set out here.

What all share (parameters): scale not given: direction of the effect not stated beside the values
Experiment [1] concerns the target Protein translocase subunit SecA (Escherichia coli (strain K12)) (UniProt P10408). Kind of experiment: Assay to Identify E. coli SecA ATPase Inhibitors. It counts as functional. To be noted: 30 µM.
The target of experiment [2] is T1, Ubiquitin-activating enzyme e1, putative (Leishmania donovani (strain BPK282A1)) (UniProt E9BSI1).
T1 sequence (whole entry): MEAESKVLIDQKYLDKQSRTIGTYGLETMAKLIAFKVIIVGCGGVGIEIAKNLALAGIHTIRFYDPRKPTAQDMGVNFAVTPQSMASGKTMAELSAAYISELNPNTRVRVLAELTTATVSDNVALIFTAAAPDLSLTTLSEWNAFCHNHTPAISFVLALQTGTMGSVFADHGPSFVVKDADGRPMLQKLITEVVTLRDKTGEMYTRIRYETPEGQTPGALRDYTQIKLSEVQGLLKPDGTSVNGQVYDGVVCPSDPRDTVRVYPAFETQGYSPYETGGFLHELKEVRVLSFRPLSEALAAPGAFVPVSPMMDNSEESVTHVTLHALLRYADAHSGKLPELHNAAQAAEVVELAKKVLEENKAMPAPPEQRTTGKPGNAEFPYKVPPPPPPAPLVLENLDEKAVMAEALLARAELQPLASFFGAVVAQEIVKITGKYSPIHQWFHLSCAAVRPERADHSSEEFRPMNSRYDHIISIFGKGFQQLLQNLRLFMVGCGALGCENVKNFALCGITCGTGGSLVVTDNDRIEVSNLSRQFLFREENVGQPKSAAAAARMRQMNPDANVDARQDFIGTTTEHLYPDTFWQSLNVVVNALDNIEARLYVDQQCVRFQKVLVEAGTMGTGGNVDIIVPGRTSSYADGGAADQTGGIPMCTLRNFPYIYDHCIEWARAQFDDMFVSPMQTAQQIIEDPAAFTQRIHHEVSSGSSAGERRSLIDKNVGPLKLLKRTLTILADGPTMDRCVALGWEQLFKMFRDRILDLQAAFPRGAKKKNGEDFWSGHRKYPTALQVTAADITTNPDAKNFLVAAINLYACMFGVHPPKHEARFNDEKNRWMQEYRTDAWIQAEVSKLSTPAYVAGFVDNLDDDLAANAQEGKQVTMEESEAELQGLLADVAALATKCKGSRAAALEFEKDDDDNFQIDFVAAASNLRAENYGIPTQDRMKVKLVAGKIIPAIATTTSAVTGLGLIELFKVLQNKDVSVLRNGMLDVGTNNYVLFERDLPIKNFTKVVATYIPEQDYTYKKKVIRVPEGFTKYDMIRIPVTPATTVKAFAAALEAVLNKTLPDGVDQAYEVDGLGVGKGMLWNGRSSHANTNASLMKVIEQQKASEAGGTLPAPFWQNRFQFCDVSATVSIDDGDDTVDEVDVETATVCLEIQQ
Kind of experiment: Leishmania donovani Ubiquitin Activating Enzyme (LdE1). It counts as functional. As to conditions: 30 µM.

Experiment [3] deals with AMP-activated protein kinase, AMPK (Homo sapiens) (UniProt P54646+O43741+P54619+Q9UGJ0+Q9Y478+Q13131+Q9UGI9). Kind of experiment: AMP-dependent Kinase enzyme assay. An in vitro enzyme assay that detects ADP turnover that is directly proportional to AMPK activity. This uses naive AMPK that is activated during the assay with MK-8722. It counts as functional. As to conditions: 30 µM.

The target in experiment [4] is Sialic acid-binding Ig-like lectin 9 (Homo sapiens) (UniProt Q9Y336). Kind of experiment: Hs-Siglec9 ALPHAscreen SOP 20170721. As to conditions: 10 µM.
The test system of the next experiment is Trypanosoma cruzi. Kind of experiment: Trypanosoma cruzi phosphomannomutase and mannose-1-phosphate guanylyltransferase assay. It counts as functional. To be noted: 10 µM.
In experiment [5] the target is T2, Arginase-2, mitochondrial (Homo sapiens) (UniProt P78540).
T2 sequence (whole entry): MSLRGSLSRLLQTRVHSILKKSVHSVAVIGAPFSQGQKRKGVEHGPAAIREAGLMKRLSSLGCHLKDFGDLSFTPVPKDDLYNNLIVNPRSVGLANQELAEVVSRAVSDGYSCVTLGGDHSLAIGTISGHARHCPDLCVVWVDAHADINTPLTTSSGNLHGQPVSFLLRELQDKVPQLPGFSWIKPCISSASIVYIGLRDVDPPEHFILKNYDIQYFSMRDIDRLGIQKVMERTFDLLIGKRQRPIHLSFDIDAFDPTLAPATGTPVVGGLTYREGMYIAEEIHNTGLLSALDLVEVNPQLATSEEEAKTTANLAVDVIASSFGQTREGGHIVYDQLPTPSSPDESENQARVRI
Kind of experiment: in vitro enzyme assay to detect the production of urea directly proportional to the activity of Arginase II. Note: in the data most compounds retested in dose-response had high values. It counts as functional. As to conditions: 33.3 µM.

Experiment [6] has as its target T3, Proteasome subunit beta (Trypanosoma cruzi) (UniProt O96673).
T3 sequence (whole entry): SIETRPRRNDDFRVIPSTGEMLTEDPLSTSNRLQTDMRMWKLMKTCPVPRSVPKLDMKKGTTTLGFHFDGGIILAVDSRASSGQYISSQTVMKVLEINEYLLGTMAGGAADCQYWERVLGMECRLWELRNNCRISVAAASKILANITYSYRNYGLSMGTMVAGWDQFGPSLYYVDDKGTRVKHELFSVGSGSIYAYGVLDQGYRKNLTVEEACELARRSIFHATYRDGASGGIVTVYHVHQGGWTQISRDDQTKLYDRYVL
Kind of experiment: Trypanosoma cruzi proteasome chymotrypsin-like activity (TcProtChymo) assay. Note: in the data most compounds retested in dose-response had high values. As to conditions: 9.37 µM. It counts as functional.

For another experiment, the species on record is Homo sapiens. Kind of experiment: To identify inhibition of the IFN signalling (Jak-Stat) pathway via expression of an eGFP reporter gene under the control of an IFN-stimulated response element (ISRE) containing MxA promoter. It counts as functional. As to conditions: 30 µM. In general terms: A reporter such as luciferase makes a cellular process visible.

The target of experiment [7] is T4, Tyrosyl-tRNA synthetase, putative (Trypanosoma cruzi (strain CL Brener)) (UniProt Q4DSP6).
T4 sequence (whole entry): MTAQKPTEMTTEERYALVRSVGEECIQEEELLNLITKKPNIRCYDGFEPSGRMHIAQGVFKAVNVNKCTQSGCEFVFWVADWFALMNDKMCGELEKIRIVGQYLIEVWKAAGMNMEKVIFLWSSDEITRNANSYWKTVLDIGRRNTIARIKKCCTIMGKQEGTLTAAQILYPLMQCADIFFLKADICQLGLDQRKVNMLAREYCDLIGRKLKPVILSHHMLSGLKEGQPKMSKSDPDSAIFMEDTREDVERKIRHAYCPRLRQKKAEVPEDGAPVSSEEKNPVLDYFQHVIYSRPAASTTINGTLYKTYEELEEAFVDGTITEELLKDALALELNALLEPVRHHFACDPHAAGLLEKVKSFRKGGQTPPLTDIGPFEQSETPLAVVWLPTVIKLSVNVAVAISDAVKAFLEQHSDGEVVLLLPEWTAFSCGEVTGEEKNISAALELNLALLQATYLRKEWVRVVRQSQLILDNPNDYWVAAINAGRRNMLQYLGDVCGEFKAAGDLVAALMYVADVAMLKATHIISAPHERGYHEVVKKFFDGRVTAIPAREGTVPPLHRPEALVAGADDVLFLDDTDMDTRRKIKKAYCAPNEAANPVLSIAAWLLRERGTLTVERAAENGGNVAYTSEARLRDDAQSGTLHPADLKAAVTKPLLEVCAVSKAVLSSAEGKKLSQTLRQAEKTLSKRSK
Kind of experiment: Trypanosoma cruzi tyrosyl tRNA synthetase (TcYRS) _High Tyrosine SOP. Note: in the data most compounds retested in dose-response had high values. It counts as functional. To be noted: 30 µM.

The target in experiment [8] is T4, Tyrosyl-tRNA synthetase, putative (Trypanosoma cruzi (strain CL Brener)). Kind of experiment: Trypanosoma cruzi tyrosyl tRNA synthetase (TcYRS) SOP. It counts as functional. As to conditions: 30 µM.
For experiment [9], the target named is Chromo domain-containing protein 1 (Saccharomyces cerevisiae (strain ATCC 204508 / S288c) (Baker's yeast)) (UniProt P32657). Kind of experiment: ScCHD-1 Enzyme Inhibition Assay. Note: in the data most compounds retested in dose-response had high values. It counts as functional. To be noted: 30 µM.

For some of these results: Measured potencies and affinities stand elsewhere.

Chromo domain-containing protein 1 (Saccharomyces cerevisiae (strain ATCC 204508 / S288c) (Baker's yeast)), sequence (P32657 whole entry, the tested form may be a part): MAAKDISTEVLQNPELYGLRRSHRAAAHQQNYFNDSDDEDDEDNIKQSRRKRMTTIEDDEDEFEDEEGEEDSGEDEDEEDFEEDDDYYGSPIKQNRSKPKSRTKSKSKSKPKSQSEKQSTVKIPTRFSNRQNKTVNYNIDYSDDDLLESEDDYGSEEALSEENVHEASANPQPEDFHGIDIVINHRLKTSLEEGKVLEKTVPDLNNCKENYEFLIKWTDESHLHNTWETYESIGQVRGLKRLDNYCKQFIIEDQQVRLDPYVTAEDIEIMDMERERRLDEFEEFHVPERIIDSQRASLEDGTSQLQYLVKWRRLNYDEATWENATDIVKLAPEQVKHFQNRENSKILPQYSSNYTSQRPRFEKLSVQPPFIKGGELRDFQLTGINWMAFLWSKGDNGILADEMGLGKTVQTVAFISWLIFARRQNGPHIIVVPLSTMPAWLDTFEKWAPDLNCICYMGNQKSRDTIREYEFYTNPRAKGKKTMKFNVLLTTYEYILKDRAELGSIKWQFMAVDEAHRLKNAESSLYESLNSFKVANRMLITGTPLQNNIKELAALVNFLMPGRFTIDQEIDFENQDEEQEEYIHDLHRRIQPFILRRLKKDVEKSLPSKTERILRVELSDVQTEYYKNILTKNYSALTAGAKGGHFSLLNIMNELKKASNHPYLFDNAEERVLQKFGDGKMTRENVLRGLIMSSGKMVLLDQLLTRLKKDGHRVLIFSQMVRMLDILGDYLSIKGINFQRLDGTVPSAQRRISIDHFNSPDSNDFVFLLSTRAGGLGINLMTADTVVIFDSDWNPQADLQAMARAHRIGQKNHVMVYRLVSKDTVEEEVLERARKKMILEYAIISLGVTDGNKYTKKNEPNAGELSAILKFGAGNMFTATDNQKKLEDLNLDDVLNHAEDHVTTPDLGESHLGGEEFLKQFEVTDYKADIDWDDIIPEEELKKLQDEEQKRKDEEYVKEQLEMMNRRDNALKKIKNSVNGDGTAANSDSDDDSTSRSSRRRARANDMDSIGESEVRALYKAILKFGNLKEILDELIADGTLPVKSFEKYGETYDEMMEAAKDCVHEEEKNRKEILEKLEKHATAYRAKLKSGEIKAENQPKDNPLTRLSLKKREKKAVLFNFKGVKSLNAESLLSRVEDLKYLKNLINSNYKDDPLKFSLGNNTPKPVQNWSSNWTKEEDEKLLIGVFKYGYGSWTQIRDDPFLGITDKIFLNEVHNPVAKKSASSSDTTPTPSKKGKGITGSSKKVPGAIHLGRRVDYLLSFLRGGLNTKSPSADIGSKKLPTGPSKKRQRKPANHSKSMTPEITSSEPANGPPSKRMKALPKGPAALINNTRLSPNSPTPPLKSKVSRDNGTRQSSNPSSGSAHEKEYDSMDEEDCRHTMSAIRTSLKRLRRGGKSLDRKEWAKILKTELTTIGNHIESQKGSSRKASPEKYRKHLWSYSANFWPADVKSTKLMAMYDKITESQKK
Protein translocase subunit SecA (Escherichia coli (strain K12)), sequence (P10408 whole entry): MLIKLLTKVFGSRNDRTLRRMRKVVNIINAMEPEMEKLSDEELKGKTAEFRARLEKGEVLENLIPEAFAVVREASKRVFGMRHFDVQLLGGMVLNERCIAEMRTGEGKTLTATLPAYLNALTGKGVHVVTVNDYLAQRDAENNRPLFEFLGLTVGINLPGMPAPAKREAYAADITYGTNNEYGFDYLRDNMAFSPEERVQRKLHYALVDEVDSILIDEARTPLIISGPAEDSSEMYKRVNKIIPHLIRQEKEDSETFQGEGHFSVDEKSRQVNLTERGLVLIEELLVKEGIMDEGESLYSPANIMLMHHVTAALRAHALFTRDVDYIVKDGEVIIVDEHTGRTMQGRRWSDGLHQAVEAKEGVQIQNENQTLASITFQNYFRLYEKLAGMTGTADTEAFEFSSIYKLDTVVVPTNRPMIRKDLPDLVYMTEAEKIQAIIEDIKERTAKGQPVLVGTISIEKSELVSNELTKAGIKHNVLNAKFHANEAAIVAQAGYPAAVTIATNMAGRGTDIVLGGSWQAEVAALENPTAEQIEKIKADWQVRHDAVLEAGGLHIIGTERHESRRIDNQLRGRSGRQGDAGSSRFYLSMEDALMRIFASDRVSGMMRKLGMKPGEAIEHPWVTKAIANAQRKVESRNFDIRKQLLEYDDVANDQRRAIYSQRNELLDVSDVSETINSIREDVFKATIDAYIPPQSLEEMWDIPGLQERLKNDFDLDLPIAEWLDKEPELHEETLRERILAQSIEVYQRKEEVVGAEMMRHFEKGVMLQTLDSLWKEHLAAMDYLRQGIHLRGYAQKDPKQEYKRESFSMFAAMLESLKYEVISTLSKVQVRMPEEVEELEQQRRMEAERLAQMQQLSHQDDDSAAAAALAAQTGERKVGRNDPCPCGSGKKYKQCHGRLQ
Sialic acid-binding Ig-like lectin 9 (Homo sapiens), sequence (Q9Y336 whole entry): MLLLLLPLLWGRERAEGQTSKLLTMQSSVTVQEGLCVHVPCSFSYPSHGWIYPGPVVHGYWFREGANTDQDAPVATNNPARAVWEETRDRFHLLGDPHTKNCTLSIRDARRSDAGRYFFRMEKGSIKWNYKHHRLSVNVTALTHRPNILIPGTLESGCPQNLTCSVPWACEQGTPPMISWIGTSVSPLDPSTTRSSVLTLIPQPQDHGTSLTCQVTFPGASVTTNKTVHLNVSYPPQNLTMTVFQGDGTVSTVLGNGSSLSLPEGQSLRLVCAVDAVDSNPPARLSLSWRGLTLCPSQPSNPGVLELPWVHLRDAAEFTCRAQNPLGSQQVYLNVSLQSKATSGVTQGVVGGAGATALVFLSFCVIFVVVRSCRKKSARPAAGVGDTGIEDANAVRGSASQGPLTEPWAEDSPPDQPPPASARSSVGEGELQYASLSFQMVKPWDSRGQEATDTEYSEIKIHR

`Cc1nc(CN2CCC3(CCN(c4ncc(F)cn4)C3)C2=O)cs1` (stereo unspecified): the Percent Effect in experiment [1] was 1.42%; in experiment [2], 15.6%; in experiment [3], 4.16%; in experiment [4], -14.7%; in the experiment with Trypanosoma cruzi it was -3.25%; in [5], 9.68%. Also, the Percent Effect in [6] is 21.4%; in the experiment listed under Homo sapiens it was 6.2%; in [7], 6.35%; in [8], 11.5%; in [9] it was -9.48%.
Take `CCn1cnnc1CNC(=O)N1CCN(c2cccc(OC)c2)CC1`: the Percent Effect in experiment [1] is -4.11%; in experiment [2], 20.8%; in experiment [3], -7.68%; in experiment [4], 2.16%; in the experiment on Trypanosoma cruzi, -3.75%; in [5], -0.356%. The Percent Effect is 12.3% in [6]; 25.9% in the experiment filed under Homo sapiens; 12.6% in experiment [7]; 14.6% in experiment [8]; -9.3% in [9].
Consider `CC(C)n1cnc2c1C(C(=O)NCCC#N)N(Cc1ccccc1)CC2` (stereo unspecified), for which the Percent Effect in experiment [1] was -5.9%; in [2], 16%; in experiment [3] it was -5.79%; in experiment [4] it was 0.457%; in the experiment with Trypanosoma cruzi it was 4.44%; in experiment [5], -40%. Also, the Percent Effect in experiment [6] was 14%; in the experiment filed under Homo sapiens, -0.451%; in [7], 2.08%; in experiment [8] it was 15%; in experiment [9] it was -7.21%.
For `COc1c(C)cnc(CN2CCOC(Cn3nc(C)nc3C)C2)c1C` (stereo unspecified), the Percent Effect in experiment [1] was -3.44%; in experiment [2], 7.59%; in experiment [3] it was -1.91%; in experiment [4] it was 11%; in the experiment with Trypanosoma cruzi, 1.6%; in experiment [5] it was 4.94%. In addition, the Percent Effect in [6] is -8.11%; in the experiment listed under Homo sapiens it was -11.7%; in experiment [7] it was 2.46%; in experiment [8], -8.86%; in experiment [9], 0.784%.
Consider `Cc1cc(C)n(C2CCCN(C(=O)CCCNc3ncccn3)C2)n1` (stereo unspecified), for which the Percent Effect in experiment [1] is -6.94%; in experiment [2] it was 13.9%; in experiment [3] it was -2.21%; in experiment [4], -4.67%; in the experiment on Trypanosoma cruzi, 3.38%; in experiment [5], 2.8%. Further, the Percent Effect in [6] was 10.6%; in the experiment filed under Homo sapiens, -0.293%; in experiment [7], 4.17%; in experiment [8] it was 20.2%; in experiment [9] it was -26.7%.
In the case of `c1cnnc(N2CCCC2CNCc2cnc(N3CCCC3)nc2)c1` (stereo unspecified), the Percent Effect is 0.488% in experiment [1]; -1.27% in experiment [2]; 13.5% in experiment [3]; 6.03% in experiment [4]; 1.33% in the experiment with Trypanosoma cruzi; 2.8% in [5]. Besides, the Percent Effect was 4.8% in experiment [6]; 16.1% in the experiment listed under Homo sapiens; 5.21% in [7]; 0% in experiment [8]; -7.82% in [9].
As for `Cc1cc(C)n(C2CN(CC(=O)N3CCOCC3)C2)n1`, the Percent Effect in experiment [1] is -2.95%; in experiment [2], 1.27%; in experiment [3], 6.75%; in experiment [4], 3.92%; with Trypanosoma cruzi, 0.103%; in experiment [5] it was 3.66%. For the same compound, the Percent Effect in experiment [6] is 11.2%; in the experiment filed under Homo sapiens it was -2%; in [7] it was 10.4%; in experiment [8], 7.59%; in [9], 0.125%.
Turning to `Cc1cnn(CC2CCCN2C(=O)c2cnc3n[nH]c(C)c3c2)c1` (stereo unspecified), the Percent Effect in [1] was -6.55%; in [2], 16.5%; in experiment [3] it was 0.256%; in [4], -4.46%; with Trypanosoma cruzi it was 2.36%; in experiment [5] it was 0.645%. Also, the Percent Effect in experiment [6] was 7.55%; in the experiment filed under Homo sapiens, 2.33%; in experiment [7], 3.12%; in experiment [8], 20.2%; in [9] it was -32.5%.
For the compound `COc1cccc(CCNC(=O)CN2CCCC2c2noc(C)n2)c1` (stereo unspecified), the Percent Effect in experiment [1] is -2.79%; in [2], 8.11%; in [3] it was 1.21%; in [4], -0.359%; with Trypanosoma cruzi, -5.48%; in experiment [5] it was 7.21%. The Percent Effect in [6] was 2.51%; in the experiment filed under Homo sapiens it was 20.8%; in experiment [7], 7.92%; in experiment [8], 11%; in [9], -1.21%.
As for `C[S+]([O-])c1nncn1CC(=O)c1cccc(Cl)c1` (stereo unspecified), the Percent Effect in [1] was -7.89%; in experiment [2] it was 16.2%; in [3], -4.48%; in [4], 23.3%; in the experiment with Trypanosoma cruzi it was 6.16%; in [5] it was 3.72%. The Percent Effect was 10.4% in experiment [6]; -1.98% in the experiment filed under Homo sapiens; 5.38% in experiment [7]; 8.64% in [8]; -6.7% in experiment [9].
As to `Cc1noc([C@@H]2CC[C@@H]3[C@@H](CCN3S(=O)(=O)C3CC3)O2)n1`, the Percent Effect was 0.234% in experiment [1]; 8.11% in [2]; 10.7% in experiment [3]; -3.31% in experiment [4]; -4.3% with Trypanosoma cruzi; 3.33% in [5]. For the same compound, the Percent Effect turned out to be 17.2% in experiment [6]; 4.51% in the experiment filed under Homo sapiens; 5.94% in [7]; 11% in experiment [8]; 6.55% in [9].
